Holding throughout (assay): Euclidean distance of Cell Painting phenotypic profile (signed KS, 77 features) to DMSO centroid (dimensionless distance); 5 or 10 uM (library dependent); higher = stronger phenotypic change vs DMSO (phenoactivity)
Common to all, as to conditions: 48 h

In one assay the test system is 786-O. The gist of the method:
(§1)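 Harmony extracted 77 features from 20X confocal images (9 fields/well) of stained cells, scoring each as a signed Kolmogorov-Smirnov statistic against same-plate vehicle wells. The cells, five cancer lines and a healthy fibroblast line, had received library compounds for 48 h at 10 or 5 uM depending on library, with 0.1% DMSO final. Phenoactivity is the Euclidean distance from each plate-position-corrected, correlation-weighted, top-dose replicate-averaged profile to the median vehicle profile.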

Another assay has as its system A549. The gist of the method: as §1
In another assay the test system is DU145. The gist of the method:
as §1

For another assay, the system named is FB. The procedure, abridged: as §1
The subject of the next assay is HEPG2. The procedure, abridged:
as §1

Another assay has as its system OVCAR4. The gist of the method:
as §1

Where a name gives a salt, the structure may show the parent alone.

With `CC1(C)O[C@@H]2C[C@H]3[C@@H]4CCC5=CC(=O)CC[C@]5(C)[C@@]4(F)[C@@H](O)C[C@]3(C)[C@]2(C(=O)CCl)O1` [Halcinonide], the Euclidean distance with 786-O was 1.46; in the assay with A549, 2.25; in the assay with DU145, 2.18; in the assay on FB it was 2; in the assay with HEPG2, 0.493; with OVCAR4, 1.78.

Regarding `N#Cc1cnc(Nc2cc(NC[C@H]3CNCCO3)c(C(F)(F)F)cn2)cn1`, the Euclidean distance was 3.22 with 786-O; 2.16 in the assay on A549; 2.89 in the assay with DU145; 3.11 with FB; 2.5 in the assay on HEPG2; 1.99 with OVCAR4.

For the compound `C=CC(=O)Nc1cccc(Oc2nc(Nc3ccc(N4CCN(C)CC4)cc3OC)ncc2Cl)c1`, the Euclidean distance in the assay with 786-O turned out to be 1.32; in the assay with A549, 1.34; in the assay with DU145 it was 1.43; in the assay with FB, 0.99; with HEPG2, 1.05; in the assay with OVCAR4 it was 1.98.

With `CCCCc1oc2ccc(NS(C)(=O)=O)cc2c1C(=O)c1ccc(OCCCN(CCCC)CCCC)cc1` [Dronedarone], the Euclidean distance was 4.33 in the assay with 786-O; 4.18 in the assay on A549; 3.45 in the assay on DU145; 3.39 with FB; 4.6 with HEPG2; 3.76 with OVCAR4.

Take `OC(CCN1CCCCC1)(c1ccccc1)C1CCCCC1` (stereo not given) [Trihexyphenidyl hydrochloride]: the Euclidean distance with 786-O came to 1.04; in the assay with A549, 1.1; in the assay with DU145, 0.794; in the assay with FB it was 0.849; in the assay on HEPG2, 1.17; in the assay on OVCAR4, 2.16.

In the case of `CCCCC(C)(O)C/C=C/[C@H]1[C@H](O)CC(=O)[C@@H]1CCCCCCC(=O)OC` (mixture of isomers) [Misoprostol], the Euclidean distance in the assay with 786-O was found to be 1.2; in the assay on A549, 0.849; with DU145, 1.06; with FB it was 1.07; in the assay on HEPG2, 0.553; with OVCAR4, 1.08.

On to `CC(C)Cc1ccc([C@@H](C)C(=O)NS(C)(=O)=O)cc1` [Reparixin (Repertaxin)], for which the Euclidean distance in the assay on 786-O stood at 1.16; with A549, 0.942; in the assay on DU145 it was 0.933; in the assay on FB, 1.09; in the assay with HEPG2, 1.25; in the assay on OVCAR4, 1.04.

Turning to `COCC1=C(C(=O)OC(C)OC(=O)OC(C)C)N2C(=O)[C@@H](NC(=O)/C(=N\OC)c3csc(N)n3)[C@H]2SC1` (stereo not given in full) [Cefpodoxime proxetil], the Euclidean distance with 786-O worked out at 1.25; in the assay with A549, 0.683; in the assay on DU145, 0.813; in the assay on FB, 1.04; with HEPG2, 0.687; in the assay on OVCAR4, 0.958.

As to `C[C@]12CC[C@@H]3c4ccc(O)cc4CC[C@H]3[C@@H]1CC[C@@H]2O` [Estradiol], the Euclidean distance in the assay on 786-O stood at 1.17; in the assay on A549, 0.515; in the assay on DU145, 2.36; with FB it was 1.1; in the assay with HEPG2, 0.515; in the assay with OVCAR4, 1.04.

Consider `C[C@@H]1CCO[C@H]2Cn3cc(C(=O)NCc4ccc(F)cc4F)c(=O)c(O)c3C(=O)N12` [Dolutegravir Sodium], for which the Euclidean distance in the assay with 786-O worked out at 0.603; in the assay with A549, 0.757; in the assay with DU145 it was 0.904; in the assay on FB it was 0.594; with HEPG2, 0.621; in the assay with OVCAR4, 0.881.

`CS(=O)(=O)CCNCc1ccc(-c2ccc3ncnc(Nc4ccc(OCc5cccc(F)c5)c(Cl)c4)c3c2)o1`: the Euclidean distance was 3.78 with 786-O; 3.57 in the assay with A549; 3.75 in the assay with DU145; 4.09 in the assay with FB; 4.37 in the assay with HEPG2; 3.36 with OVCAR4.

For the compound `O=C(Nc1cccnn1)N1CCC(=Cc2cccc(Oc3ccc(C(F)(F)F)cn3)c2)CC1`, the Euclidean distance in the assay with 786-O worked out at 1.52; in the assay with A549 it was 1.02; with DU145, 1.2; in the assay on FB it was 0.799; in the assay on HEPG2 it was 1.66; in the assay on OVCAR4 it was 1.21.

On to `CC(C)(Sc1cc(C(C)(C)C)c(O)c(C(C)(C)C)c1)Sc1cc(C(C)(C)C)c(O)c(C(C)(C)C)c1` [Probucol], for which the Euclidean distance with 786-O was 0.793; in the assay with A549, 0.681; in the assay with DU145 it was 0.734; in the assay with FB, 0.921; in the assay on HEPG2, 1.07; in the assay with OVCAR4 it was 1.14.

With `O=C(O)c1ccc(CN2CCC(CN[C@@H]3C[C@H]3c3ccccc3)CC2)cc1`, the Euclidean distance in the assay on 786-O was determined as 1.04; with A549, 1.01; with DU145, 0.946; in the assay on FB it was 1.08; in the assay with HEPG2, 1.11; in the assay with OVCAR4 it was 1.06.

With `COc1cc2nc(N3CCCN(C)CC3)nc(NC3CCN(Cc4ccccc4)CC3)c2cc1OC`, the Euclidean distance in the assay with 786-O came out at 4.16; in the assay with A549, 3.99; in the assay on DU145 it was 3.51; in the assay with FB it was 4.73; with HEPG2, 4.64; in the assay on OVCAR4, 3.6.

These data come from the supplement of paper PMC10127200.
